Among all 360,000 compounds or so, about 460 (0.13%) were called active. Shown is part of a subset that was picked to be rich in actives. A number with no mark means an inactive call.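 The calls were made as follows: active = inhibition above the mean inhibition of all tested compounds plus 3 SD (cut at about 73% in these data); inactive = the rest.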

Sequence of Nuclear receptor subfamily 5 group A member 2 (Homo sapiens) (O00482 whole entry, looked up): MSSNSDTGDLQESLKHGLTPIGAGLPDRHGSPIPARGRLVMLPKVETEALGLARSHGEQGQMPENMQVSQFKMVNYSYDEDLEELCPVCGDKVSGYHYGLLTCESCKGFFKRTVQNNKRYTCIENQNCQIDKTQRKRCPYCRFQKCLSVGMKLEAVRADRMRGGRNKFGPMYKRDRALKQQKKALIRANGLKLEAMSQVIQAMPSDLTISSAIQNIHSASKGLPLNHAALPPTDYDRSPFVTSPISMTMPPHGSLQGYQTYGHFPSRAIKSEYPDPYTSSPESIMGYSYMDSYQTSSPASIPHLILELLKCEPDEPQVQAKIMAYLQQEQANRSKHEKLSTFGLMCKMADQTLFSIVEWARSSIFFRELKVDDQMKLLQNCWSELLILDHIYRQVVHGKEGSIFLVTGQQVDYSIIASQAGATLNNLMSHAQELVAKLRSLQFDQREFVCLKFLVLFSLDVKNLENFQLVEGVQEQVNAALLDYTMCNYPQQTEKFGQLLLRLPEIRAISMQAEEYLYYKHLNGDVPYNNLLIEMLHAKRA

This experiment concerns the target Nuclear receptor subfamily 5 group A member 2 (Homo sapiens) (UniProt O00482). Kind of experiment: reduction of NR5A2-driven StAR reporter activity – cell-based, luminescence, HEK293T, StAR-luciferase reporter, primary screen (AID 602396).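 Also: 0% = DMSO wells and 100% = reporter-only cells lacking LRH-1.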 The following applies: LRH-1 transfected, 24 h, at 3.6 µM, active compounds read high.
Consider `Cc1ccc(-n2c(=O)cc(N3CCN(Cc4ccccc4)CC3)[nH]c2=O)cc1`, for which the inhibition was 8.9%.
The figure for `Cc1ccc(C)c(S(=O)(=O)Nc2cc(C)on2)c1` is 13.7%.
For `CC1(C)CC(N2CCN(C(c3ccccc3)c3ccccc3)CC2)=CC(=[N+]2CCCCC2)C1`, the inhibition was 91.7% (active).
On to `CCN1/C(=C\c2ccc3ccccc3[n+]2CC)Sc2cc(C)ccc21`, for which the inhibition was 93.7% (active).
`Cc1ccc(S(=O)(=O)N2CC[C@H]3[C@@H](C2)C(=O)C[C@@H](c2ccccc2)N3S(=O)(=O)c2ccc(C)cc2)cc1`: the inhibition is -11.8%.
On to `N/C(=N\S(=O)(=O)c1cc(C(F)(F)F)cc(C(F)(F)F)c1)c1cccs1`, for which the inhibition was 10.3%.
Turning to `Cc1cc(Nc2ccc(C)c(C)c2)n2ncnc2n1`, the inhibition is 18.7%.
Take `COc1ccc(OC)c(NC(=O)c2ccc3c(c2)C(=O)N(c2ccc(OC(C)=O)cc2)C3=O)c1`: the inhibition is 15.1%.
The same measure for `CC(C)(C)Nc1nc(-c2ccccn2)nc2ccccc12`: 85% (active); for `COc1ccc(C2(C)ON(c3ccccc3C(F)(F)F)C2=O)cc1` (stereo unspecified): -1.81%; for `C=CCc1cc(S(=O)(=O)c2ccc(O)c(CC=C)c2)ccc1O`: 11.4%.
The same measure for `Cc1ccc(CNC(=O)C2CCCN(S(C)(=O)=O)C2)cc1` (stereo unspecified): 14.4%; for `Cc1cccc(N2CCN(C(=O)c3cc4c(=O)[nH]c5ccccc5c4n3C)CC2)c1C`: 11.6%; for `C/C=C(/C)C(=O)O[C@@H]1c2cc3c(c4c2[C@@]2(CO4)C(=O)C(OC)=C(OC)C=C2C[C@@H](C)[C@H]1C)OCO3`: 8.2%.
As for `Cc1nn(-c2ccccc2)c2c1C(=O)NC(=O)C(C)(C)C2`, the inhibition was 10.2%.
The figure for `COc1ccc(S(=O)(=O)N2CCOC23CCN(S(=O)(=O)c2ccc([N+](=O)[O-])cc2)CC3)cc1` is 4.75%; for `C=CCn1c(CNS(=O)(=O)c2ccc(Br)cc2)nnc1SC` it is -25.5%; for `CC(C)c1ccc(NC(=O)C2CCCN(S(=O)(=O)c3cccnc3)C2)cc1` (stereo unspecified) it is -1.1%.
With `O=C(COC(=O)c1ncc(Cl)c(Cl)c1Cl)NCc1cccs1`, the inhibition is -2.02%.
For `O=C(Nc1ccccc1N1CCOCC1)c1ccc(OCc2cscn2)cc1`, the inhibition is 3.78%.
Regarding `CN(CCc1ccccn1)C(=O)c1ccc(OC2CCN(Cc3ccccn3)CC2)cc1`, the inhibition was -11.4%.
For the compound `O=C(Nc1ccc2c(c1)OCCO2)C(c1ccc(F)cc1)N1CCCCC1` (stereo unspecified), the inhibition was 4.16%.
The same measure for `CCC(C)(C)NC(=O)C(c1cccn1C)N(Cc1ccc(C)cc1)C(=O)Cn1nnc2ccccc21` (stereo unspecified): 22.9%; for `COc1ccc2c(c1)c(=Cc1ccc(N(C)C)cc1)c1cc(-c3ccccc3)[n+](C)n12`: 91.5% (active).
Consider `Cc1cc(NC(=O)CS(=O)(=O)c2cn(C)c3ccccc23)no1`, for which the inhibition was -3.59%.
As to `CCOc1ccc(N2CC(C(=O)N/N=C/c3sccc3C)CC2=O)cc1` (stereo unspecified), the inhibition was 3.97%.
Take `CCN(CC(=O)NCc1cccs1)C(=O)c1ccc(OC)c(S(=O)(=O)N2CCOCC2)c1`: the inhibition is -9.13%.
For the compound `COC(=O)[C@]1(C)N[C@H](CN(C)C(=O)c2ccc(C(C)(C)C)cc2)[C@@H]2C(=O)N(C)C(=O)[C@@H]21`, the inhibition is -20.1%.
Consider `CC(C)CCC(=O)Nc1cc(S(=O)(=O)N2CCOCC2)ccc1N1CCCC1`, for which the inhibition was 6.05%.
Consider `C=CCn1c(C)cc(C2=NNC(=NCC)SC2)c1C`, for which the inhibition was 84.2% (active).
For `CCCCCCCCn1c2c(c(=N)c3c1CCC3)CCCC2`, the inhibition was 89.8% (active).
The figure for `C[C@H](NC(=O)C1CCN(S(=O)(=O)c2ccccc2)CC1)C(=O)NCc1ccccc1` is -15.6%.
For the compound `CCc1ccc2[nH]c(=O)c(Cc3ccccc3)c(O)c2c1`, the inhibition is 10.4%.
As to `Cn1c(=O)c2c(nc(OCc3cccnc3)n2Cc2ccccc2)n(C)c1=O`, the inhibition was -21.8%.
`C=CCn1c(SCC(=O)c2c(N)n(C)c(=O)n(C)c2=O)nc2sc(CC)cc2c1=O`: the inhibition is -16.9%.
As to `CC(=O)NS(=O)(=O)c1ccc2c(c1)Cc1cc(S(=O)(=O)NC(C)=O)ccc1-2`, the inhibition was 9.84%.
With `Cc1ccc(NC(=O)CSc2sc3c(O)cc(=O)[nH]c3c2C#N)cc1C`, the inhibition was 6.61%.
The figure for `CC(=O)Nc1ccc(SC[C@H](Cc2ccccc2)N2CC[C@@H](C)CCC2=O)cc1` is -2.81%; for `COc1cccc(CNS(=O)(=O)c2cc3c(cc2C)n(C)c(=O)c(=O)n3C)c1` it is 1.81%.
Consider `NC(=NC(=O)c1ccccc1)C1=C(O)CCC1=O`, for which the inhibition is -13.8%.
With `O=C(O)C1=C(C(=O)O)C2CCC1C2`, the inhibition was -20.2%.
As to `COc1ccc(N(C(=O)c2ccc(C)cc2)S(=O)(=O)c2cccs2)cc1`, the inhibition was 2.34%.
`COc1cc(OC)c2c(c1)OC(=O)CC2c1cc(OC)c(OC)c(OC)c1` (stereo unspecified): the inhibition is 2.48%.
As to `O=S(=O)(c1ccc(F)cc1)N1CCN(Cc2ccccc2C(F)(F)F)CC1`, the inhibition was 10.2%.
The same measure for `O=C(NC1CCC(O)CC1)c1ccccc1OCc1ccc(F)cc1` (stereo unspecified): 21.9%; for `CCc1cc(=O)oc2cc(C)cc(OC(C)C(=O)O)c12` (stereo unspecified): 6.8%; for `CC(=O)N1CCC(C(=O)OCc2ccc(Cl)cc2)(c2ccccc2)CC1`: -12.7%.
Consider `O=C(CSc1ccccn1)Nc1nc2c(ccc3ccccc32)s1`, for which the inhibition is -23.7%.
As to `Nc1ccc(OCC(O)C[n+]2ccc(CCS(=O)(=O)[O-])cc2)cc1` (stereo unspecified), the inhibition is -10.5%.
For the compound `CCn1nc(C(=O)NNS(=O)(=O)c2cc(/C=C/C(=O)O)cc(OC)c2OC)c2ccccc2c1=O`, the inhibition is 11.4%.
In the case of `c1cc(-c2ccc3[nH]ccc3c2)n2ccnc2c1`, the inhibition was -8.26%.
With `COCCn1c(C)cc(C(=O)COC(=O)CNC(=O)c2ccco2)c1C`, the inhibition was 5.6%.
The same measure for `COc1ccc(OC)c(CCNC(=O)c2nn(C)c3c2CS(=O)(=O)c2ccccc2-3)c1`: 7.08%; for `CCOc1ccc(Br)cc1S(=O)(=O)Nc1ccc(C(=O)OC(C)C(=O)N(C)c2ccccc2)cc1` (stereo unspecified): -9.98%.
On to `CCc1ccccc1N1CN(Cc2ccco2)CNC1=S`, for which the inhibition was -20.8%.
The same measure for `CCOC(=O)CN(C(=O)COc1nc(-c2ccccc2)cc(C)c1C#N)c1ccc(F)cc1`: 21.9%; for `CCS(=O)(=O)Nc1cc(C(=O)OC)ccc1C(=O)OC`: 7.66%; for `COC(=O)Cc1cnc(NC(=O)CSc2nc(C(C)C)cc(=O)[nH]2)s1`: 7.32%.
As to `COc1ccccc1-n1nnnc1S(=O)(=O)Cc1ccc(Cl)cc1`, the inhibition is 47.7%.
The figure for `Cc1ccc(CC2CC(=O)N(c3cc(C)ccc3C)C2=O)cc1` (stereo unspecified) is 5.12%; for `CCN(C(=O)COC(=O)CCC(=O)c1cccs1)C1CCCCC1` it is 4.1%; for `O=C(O)CCC(=O)N(Cc1ccco1)c1nc(-c2ccccc2)cs1` it is -15.1%.
Consider `CC(=O)Nc1sc2c(c1C(c1cccc(F)c1)N1CCN(CCO)CC1)CCCC2` (stereo unspecified), for which the inhibition is 5.02%.
As for `CC1CCCCC1NC(=O)NC(=O)COC(=O)C1=NN(c2ccccc2)C(=O)CC1` (stereo unspecified), the inhibition is -11.1%.
`CCN(CC)CCCNC(=O)c1c(O)c2cc(F)cc3c2n(c1=O)C(C)CC3` (stereo unspecified): the inhibition was -10.8%.
The figure for `CCN(CC)S(=O)(=O)c1cccc(C(=O)NCC(=O)OCC(=O)NCc2ccccc2)c1` is 1.85%; for `CC1C=CCC2C(=O)N(c3cccc(C(=O)N4CCCCCC4)c3)C(=O)C12` (stereo unspecified) it is 6.85%; for `CC1CC(C)(C)CC2(C1)NC(=O)N(CC(=O)Nc1nccs1)C2=O` (stereo unspecified) it is -13.1%.
The figure for `COC(=O)c1cccc(C(=O)N2CCC(CCC(=O)NCc3ccc(F)cc3)CC2)c1` is 11.6%.
The same measure for `COc1ccc(NC(=O)c2cccc3c2C(=O)N(CC2CCCO2)C3)cc1OC` (stereo unspecified): -15.8%; for `Cc1cc(CNCc2c(C(=O)N(C)Cc3ccccc3)nc3ccccn23)nn1C`: 12.7%.
On to `CC(C)(C)c1ccc(Oc2ccc(N)cc2)cc1`, for which the inhibition was 80.6% (active).
The figure for `CCOc1cc(C(=O)Nc2c(C)ccc3nsnc23)cc(OCC)c1OCC` is 5.78%; for `Cc1cc(NC(=O)COC(=O)/C=C/c2ccc(C)o2)no1` it is -7.21%.
On to `CC(=O)Nc1ccc(NC(=O)CSc2nnnn2-c2ccccc2F)cc1`, for which the inhibition is 3.27%.
Turning to `O=C1CN(C(=O)COC(=O)c2cnc(Cl)c(Cl)c2)c2ccccc2N1`, the inhibition is 0.85%.
With `COc1ccc(C)cc1NC(=O)CSc1cccc[n+]1[O-]`, the inhibition was -14.4%.
Consider `CCCn1c(C)cc(C(=O)COC(=O)c2c(C)nn(-c3ccccc3)c2C)c1C`, for which the inhibition was 7.52%.
For the compound `COc1cccc2c1C(=O)c1c(O)c3c(c(O)c1C2=O)CC(O)(C(C)=NNC(=O)c1ccc(Cl)c(Cl)c1)CC3OC1CC(N)C(O)C(C)O1` (stereo unspecified), the inhibition is 95.6% (active).
Take `COc1ccccc1-c1oc2ccccc2c1C#CCCCCO`: the inhibition was -10.4%.
Turning to `O=C(Nc1ccc(Cl)c(Cl)c1)N1CC=C(c2ccccc2)CC1`, the inhibition is -22.6%.
On to `COc1ccc(NC(=O)/C(Cl)=C(/Cl)S(=O)Cc2ccc(C)cc2)cn1` (stereo unspecified), for which the inhibition is 87.2% (active).
Regarding `CN(C)S(=O)(=O)c1ccc(N2CCCC2)c(C(=O)Nc2cccc(F)c2)c1`, the inhibition was 8.36%.
As for `O=C(O)c1ccccc1C(=O)NC1=NN(c2ccccc2)CC1`, the inhibition was -6.24%.
The figure for `CCNC(=O)NNC(=O)C1CC(c2cccs2)=NO1` (stereo unspecified) is 19.8%; for `Cc1cc(N2CCCC2=O)cc(C)c1S(N)(=O)=O` it is 7.43%; for `CC(Sc1nnc(-c2cccs2)n1C1CC1)C(=O)NCC1CCCO1` (stereo unspecified) it is -12.2%.
The same measure for `CCCCCCCC[n+]1cccc(C(=O)N2c3c(nc(N)[nH]c3=O)NC(C)C2C)c1` (stereo unspecified): 4.18%.
In the case of `CC(=O)N1CCSc2ccc(S(=O)(=O)N3CCC(C)CC3)cc21`, the inhibition was 2.83%.
On to `COC(=O)c1cn(C)c2ccc(S(=O)(=O)N3CC(C)CC(C)C3)cc2c1=O` (stereo unspecified), for which the inhibition is -9.25%.
Consider `CCC1=NN(C(=O)Cc2ccc([N+](=O)[O-])cc2)C(O)(c2ccc(Br)cc2)C1` (stereo unspecified), for which the inhibition is -7.24%.
